Growth inhibition data for 41 compounds are collected here from PubChem BioAssay (NCI).

Compounds without any hit were thinned out: in the full panel of roughly 79,000, 15% have a hit. Unmarked numbers belong to inactive results. Calls of active or inactive are those of the source. Rule as the data show it: active = growth inhibition above about 70%; inactive = the rest.

Test [1] can be described thus: NCI Yeast Anticancer Drug Screen. Data for the rad50 strain (AID 155).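 Also: 0% = growth of vehicle-only cultures of the same strain.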 As to conditions: S. cerevisiae rad50 strain growth inhibition; at 50.0 µM; hits give high values. An outline of the steps:
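Genetically altered yeast (DNA repair pathway); compound treatment; growth inhibition vs vehicle ctrl.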

Test [2] in a line: NCI Yeast Anticancer Drug Screen. Data for the mec2-1 strain (AID 157). As to conditions: S. cerevisiae mec2-1 strain, at 50.0 µM, hits give high values. An outline of the steps:
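Cells of the genetically defined mec2-1 yeast strain are incubated with test compound. Inhibition of growth is calculated against vehicle-treated controls.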

Test [3] in a line: NCI Yeast Anticancer Drug Screen. Data for the sgs1 mgt1 strain (AID 161).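 Also: 0% = growth of cultures given vehicle only.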 As to conditions: S. cerevisiae sgs1 mgt1 strain, at 50.0 µM, hits give high values. In a few lines:
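Mutant yeast exposed to compound; growth scored against vehicle-only wells.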

Test [4] can be described thus: NCI Yeast Anticancer Drug Screen. Data for the cln2 rad14 strain (AID 165).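 Also: 0% = growth equal to vehicle treated cultures.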 The following applies: S. cerevisiae cln2 rad14 strain, at 50.0 µM, hits give high values. In a few lines: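 The screen exposed genetically defined yeast (cln2 rad14) to test compounds and scored growth inhibition relative to vehicle-treated controls.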
Test [5] in a line: NCI Yeast Anticancer Drug Screen. Data for the bub3 strain (AID 167). The following applies: S. cerevisiae bub3 mutant strain, at 50.0 µM, hits give high values. An outline of the steps: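 Yeast carrying a defined mutation is treated with each compound, and growth is compared with that of vehicle-exposed cells to give inhibition.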
The nature of test [6]: NCI Yeast Anticancer Drug Screen. Data for the mlh1 rad18 strain (AID 175). The following applies: S. cerevisiae mlh1 rad18 strain growth inhibition; at 50.0 µM; hits give high values. In a few lines: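 Compound-treated yeast growth, normalised to vehicle controls. Strain bears defined DNA repair mutations.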

With `COC(=O)C1C(=O)C=C(C)C(C(=O)OC)C1c1ccccc1` (stereo unspecified), the growth inhibition was 7.7% in test [1]; -4.2% in test [2]; 6.15% in test [3]; -5.85% in test [4]; 12.5% in test [5]; 0.25% in test [6].
`O=C(c1ccc(F)cc1)c1ccc2ccccc2c1C(=O)O`: the growth inhibition in test [1] is 4.4%; in test [2], 7.65%; in test [3] it was 13.1%; in test [4], 14.3%; in test [5], 38.2%; in test [6] it was -11.3%.
Regarding `O=C(Nc1cccc(Cl)c1)Oc1cccnc1`, the growth inhibition in test [1] is -5.1%; in test [2] it was -29.9%; in test [3], 7.7%; in test [4], -4.55%; in test [5] it was -2.85%; in test [6] it was -12.6%.
Consider `CCCCCCCCCCCCCCCCCCCCCC`, for which the growth inhibition in test [1] is -28.1%; in test [2], -26.1%; in test [3], -8.7%; in test [4] it was 0%; in test [5], -25.9%; in test [6], -18.1%.
Consider `C[N+](C)(C)Cc1cc2ccccc2c2ccccc12`, for which the growth inhibition was -23% in test [1]; -8.9% in test [2]; -18.8% in test [3]; -9.55% in test [4]; -8.35% in test [5]; 20.1% in test [6].
As for `O=C(O)C1CCCCC1C(=O)Nc1ccc(Cl)c(Cl)c1` (stereo unspecified), the growth inhibition in test [1] is 5.75%; in test [2], 20.1%; in test [3], -5.65%; in test [4], -4.15%; in test [5], 13.6%; in test [6], -48.1%.
In the case of `C=CCCCCCCCCC(=O)OCC(C)C`, the growth inhibition in test [1] was 11.3%; in test [2], 22.4%; in test [3], 15.9%; in test [4] it was -27.2%; in test [5] it was -24.1%; in test [6], 17.4%.
Regarding `Cc1ccc(NC(=O)CSc2nnc(Cc3ccccc3)o2)cc1`, the growth inhibition in test [1] is -15.4%; in test [2], -4.35%; in test [3] it was -18.5%; in test [4], -20.1%; in test [5], -3.65%; in test [6], -25.6%.
On to `CCC1=C(C)C(=O)OC1n1ccc(=O)[nH]c1=O` (stereo unspecified), for which the growth inhibition in test [1] is -11.6%; in test [2], -2.75%; in test [3] it was 2.8%; in test [4], -37%; in test [5] it was -5%; in test [6], -3.5%.
Turning to `CCOC(=O)C#Cc1ccc(C#CC(=O)OCC)cc1`, the growth inhibition in test [1] was -0.5%; in test [2] it was 19.4%; in test [3], 6.45%; in test [4] it was -2.95%; in test [5] it was 1.95%; in test [6] it was 51%.
With `COc1ccc2c(O)c(Oc3ccc(Cl)cc3)c(=O)oc2c1`, the growth inhibition in test [1] was -4.2%; in test [2], -1.1%; in test [3] it was -1.45%; in test [4] it was 2.6%; in test [5], 7.95%; in test [6], 22.4%.
In the case of `CCCCCCCCCCCCCCCCCN(C)C(=O)OCC`, the growth inhibition in test [1] is 23.1%; in test [2], -62.5%; in test [3], -55.5%; in test [4], -114%; in test [5], -7.15%; in test [6], -30.8%.
Take `COc1c(-c2ccccc2)c(=O)n2c3cc(C)c(C)cc3n(C)c2c1C#N`: the growth inhibition was -13.4% in test [1]; -0.4% in test [2]; 18.5% in test [3]; -13.9% in test [4]; -31.1% in test [5]; -2.85% in test [6].
In the case of `O=C(Nc1ccc(Cl)c(Cl)c1)Oc1ccc(-c2ccccc2)cc1`, the growth inhibition in test [1] was 73.2% (active); in test [2], 88% (active); in test [3], 93.2% (active); in test [4], 43.6%; in test [5] it was 87.5% (active); in test [6], 95.7% (active).
Turning to `COC(=O)C(/C(=N/NC(=O)c1ccncc1)C(=O)Nc1ccccc1OC)c1nc2ccc(Cl)cc2[nH]c1=O` (stereo unspecified), the growth inhibition was 5.8% in test [1]; -6% in test [2]; -11% in test [3]; -38% in test [4]; -17.7% in test [5]; 11.4% in test [6].
As to `Cc1cccc(NC(=O)/C(=N\NC(C)(C)C)C2NC(=S)NC2=O)c1C` (stereo unspecified), the growth inhibition was -2.25% in test [1]; -29.8% in test [2]; -38.5% in test [3]; -6.6% in test [4]; -16.4% in test [5]; -39.1% in test [6].
For `CCCOc1ccc(C(=O)C(C(c2ccccc2)N2CCOCC2)N2CCOCC2)cc1` (stereo unspecified), the growth inhibition in test [1] was -71.2%; in test [2] it was 22.5%; in test [3], 21%; in test [4] it was 36.7%; in test [5], 35.8%; in test [6], 54%.
Regarding `Cc1ccc2nc(N(C)C)nc(N)c2c1`, the growth inhibition was -7.95% in test [1]; 2.05% in test [2]; -5.45% in test [3]; -7.85% in test [4]; -8.3% in test [5]; -6.2% in test [6].
Take `CC(=O)/C(C)=N/Nc1ccccc1`: the growth inhibition was 7.35% in test [1]; 8.6% in test [2]; -2.6% in test [3]; -11% in test [4]; -5.7% in test [5]; 11% in test [6].
As to `COC(=O)c1ccc(/C=C2\N=C(C)OC2=O)cc1`, the growth inhibition in test [1] is -17.9%; in test [2], -28.6%; in test [3] it was 0.6%; in test [4] it was 12.2%; in test [5], -22.8%; in test [6], -17.9%.
As to `O=C1CCCC2=C1C(c1ccccc1)/C(=N/O)O2` (stereo unspecified), the growth inhibition in test [1] was 14.6%; in test [2], -11.2%; in test [3] it was -4.45%; in test [4], -12.1%; in test [5], 8%; in test [6], 16.1%.
In the case of `C(=C1c2c(ccc3ccccc23)Oc2ccc3ccccc3c21)c1ccccc1`, the growth inhibition in test [1] is 14.3%; in test [2], 10.6%; in test [3] it was 12.3%; in test [4], -30.1%; in test [5], 1.65%; in test [6], 14.3%.
Take `Fc1ccc(-c2nnc(-c3ccc4ccccc4c3)o2)cc1`: the growth inhibition was 18.1% in test [1]; -11.3% in test [2]; 21.4% in test [3]; 12.2% in test [4]; 35.8% in test [5]; -1.3% in test [6].
Consider `COc1ccc(OC)c2c1CCCC2`, for which the growth inhibition in test [1] was -8.4%; in test [2] it was -5.95%; in test [3] it was -1.65%; in test [4] it was -7.35%; in test [5], 0.95%; in test [6], 7.1%.
`CCc1cccc(CC)c1N=Cc1ccccc1O`: the growth inhibition in test [1] was 32.8%; in test [2] it was 11%; in test [3] it was 21.6%; in test [4] it was 16.1%; in test [5], 10.8%; in test [6] it was 19%.
For the compound `COc1cc(N=Nc2ccccc2)cc(/C=N\NC(=S)Nc2cccc(C)c2)c1O`, the growth inhibition in test [1] was 35.2%; in test [2], 19.9%; in test [3], 29.8%; in test [4], 24.9%; in test [5], -8.15%; in test [6], 39.7%.
With `COC(=O)C(C)C1Sc2ccccc2NC1=O` (stereo unspecified), the growth inhibition was 4.6% in test [1]; 1.85% in test [2]; -17.3% in test [3]; -4% in test [4]; -16.6% in test [5]; 2.6% in test [6].
With `N#CC(=S)N(C(=O)c1ccc(Cl)cc1)c1ccccc1Cl`, the growth inhibition is -1.4% in test [1]; 28.6% in test [2]; 12.6% in test [3]; -18.9% in test [4]; 45.5% in test [5]; 24.9% in test [6].
Regarding `Cc1ccc(CN2CCCCC2)o1`, the growth inhibition in test [1] is 16.6%; in test [2], 3.2%; in test [3], 0.2%; in test [4], 1.1%; in test [5], 2.05%; in test [6], 7.5%.
Take `Cc1ccc(NC(=O)NCCCN2CCOCC2)cc1NC(=O)NCCCN1CCOCC1`: the growth inhibition in test [1] is -11.8%; in test [2] it was -22.6%; in test [3], 3.85%; in test [4], 17.2%; in test [5] it was 8.3%; in test [6], 7.05%.
Turning to `CN(C)/C=C/c1ccnc2c1C(=O)c1ccccc1C2=O`, the growth inhibition in test [1] was 83.7% (active); in test [2], 90.5% (active); in test [3], 73.3% (active); in test [4] it was 67.8%; in test [5] it was 75.5% (active); in test [6], 92.7% (active).
Consider `CN1CCn2c(Br)ccc2C1=O`, for which the growth inhibition in test [1] is 13.6%; in test [2], -11.6%; in test [3] it was -1.55%; in test [4] it was 8.45%; in test [5], 2.65%; in test [6], -3.3%.
As to `CSc1cnn(-c2ccccc2)[n+]1[O-]`, the growth inhibition in test [1] was 3.8%; in test [2], -1.3%; in test [3], -7.15%; in test [4], -42.5%; in test [5], -1.75%; in test [6] it was -0.85%.
For the compound `CN(C)Cc1c[nH]c2nc[nH]c(=O)c12`, the growth inhibition in test [1] was -1.3%; in test [2] it was -31.4%; in test [3], -31.4%; in test [4], 6%; in test [5] it was -9.5%; in test [6], -16.4%.
With `CC(=O)OCC1OC(Cl)C(NS(=O)(=O)Cc2ccccc2)C(OC(C)=O)C1OC(C)=O` (stereo unspecified), the growth inhibition was 7.6% in test [1]; 15.7% in test [2]; 15.7% in test [3]; 24.6% in test [4]; 5.35% in test [5]; 22.4% in test [6].
Regarding `Clc1ccc([I+]c2ccc(Cl)cc2)cc1`, the growth inhibition in test [1] was 96.2% (active); in test [2], 95.5% (active); in test [3] it was 97.5% (active); in test [4], 97.4% (active); in test [5] it was 97% (active); in test [6], 97.2% (active).
`NC(=O)N/N=C1\CCCCC12CCCCC2`: the growth inhibition in test [1] was 4.3%; in test [2], 6.25%; in test [3], -4.9%; in test [4], -16.1%; in test [5] it was 2.2%; in test [6], -11.4%.
`c1ccc2c(c1)ccc1nc3c4ccccc4c4ccccc4c3nc12`: the growth inhibition in test [1] was 13.6%; in test [2], -2.85%; in test [3] it was -6.9%; in test [4], -3.45%; in test [5] it was 13%; in test [6] it was 13.8%.
On to `CC(=O)OCC1OC(n2c(Br)nc3c2c(=O)n(C)c(=O)n3C)C(OC(C)=O)C1OC(C)=O` (stereo unspecified), for which the growth inhibition in test [1] was -19.9%; in test [2], -1.3%; in test [3] it was -14.3%; in test [4], -7.95%; in test [5], -0.95%; in test [6] it was 0.25%.
For the compound `OCCOc1c(Cl)c(C(Cl)(Cl)Cl)nc2ccccc12`, the growth inhibition is 84.2% (active) in test [1]; 95.3% (active) in test [2]; 91% (active) in test [3]; 46% in test [4]; 94% (active) in test [5]; 94.3% (active) in test [6].
With `CC(=O)O[C@@H]1C[C@H](C)CC(C)(C)C1`, the growth inhibition was 3.35% in test [1]; 5.75% in test [2]; -10.6% in test [3]; -3.7% in test [4]; 0.4% in test [5]; -3.1% in test [6].
